Compound activity (PubChem BioAssay)
ELG1 DNA repair = blocks ELG1-dependent DNA repair in HEK293T cells. HEK293T ELG1-luciferase reporter, luminescence, 16 h; DNA damage induced by 5-fluorouridine. Potency, µM (series often up to 46.1 µM), for inactives: at the top dose activity change, negative = inhibition, usual class: inhibitors. 2.3% of 330,000 active. AID 504467; also: potency is read from the fitted curve at half-maximal effect; % is scaled to controls: 0 for no effect and ±100 for the full control effect; nearly all actives have a fitted effect of over 55% in size
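5-Fluorouridine DNA damage + compound/DMSO, 2,000 cells/well, 16 h, 37 °C/5% CO2. ONE-Glo, 30 min RT, luminescence. Readout = decrease in reporter signal.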
TRPV1 potentiator = potentiators of human vanilloid receptor 1 (TRPV1). Q8NER1. TRPV1-expressing cells, Fluo-8 calcium influx, capsaicin EC20 potentiation. potentiation, % at 8.33 µM. 0.02% of 320,000 active; in the data active = potentiation above about 80%; inconclusive = between about 30% and that limit; also: 0% is about no effect
Target sequence (Q8NER1 whole entry, looked up): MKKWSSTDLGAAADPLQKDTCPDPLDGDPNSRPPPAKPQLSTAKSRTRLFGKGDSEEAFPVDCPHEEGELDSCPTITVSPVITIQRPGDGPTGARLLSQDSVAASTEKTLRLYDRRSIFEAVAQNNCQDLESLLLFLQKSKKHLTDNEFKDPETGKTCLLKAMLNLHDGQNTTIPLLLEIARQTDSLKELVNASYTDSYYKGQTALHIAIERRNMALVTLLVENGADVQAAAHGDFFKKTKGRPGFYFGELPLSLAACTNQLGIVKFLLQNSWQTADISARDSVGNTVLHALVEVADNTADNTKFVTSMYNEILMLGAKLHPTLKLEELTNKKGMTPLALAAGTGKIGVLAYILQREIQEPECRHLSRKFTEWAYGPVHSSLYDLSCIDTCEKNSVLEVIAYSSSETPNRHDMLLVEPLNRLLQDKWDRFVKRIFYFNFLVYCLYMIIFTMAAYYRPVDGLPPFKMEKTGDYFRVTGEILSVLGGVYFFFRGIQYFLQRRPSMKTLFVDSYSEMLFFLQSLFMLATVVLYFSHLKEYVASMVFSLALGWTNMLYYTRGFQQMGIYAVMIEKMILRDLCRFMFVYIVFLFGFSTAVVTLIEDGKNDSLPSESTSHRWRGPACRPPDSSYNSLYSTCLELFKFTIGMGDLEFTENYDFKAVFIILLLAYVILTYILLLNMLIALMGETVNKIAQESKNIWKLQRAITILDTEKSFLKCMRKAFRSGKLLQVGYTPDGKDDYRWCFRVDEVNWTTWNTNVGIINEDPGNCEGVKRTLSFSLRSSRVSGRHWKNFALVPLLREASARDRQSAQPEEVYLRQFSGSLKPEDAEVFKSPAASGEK
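TRPV1-expressing cells were cultured overnight at 35.5C and loaded with Fluo-8 calcium dye for 40 to 90 min at room temperature. After a 10 s baseline, compound was added and calcium influx was read kinetically for 3 min (ex 480/em 520 nm).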
TRPV1 ag = agonists of human vanilloid receptor 1 (TRPV1). TRPV1-expressing cells, Fluo-8 calcium influx, agonist mode. activation, % at 8.33 µM. 0.19% of 320,000 active; in the data active = activation above about 80%; inconclusive = between about 30% and that limit; also: 0% is about no effect
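Fluo-8 calcium influx in TRPV1-expressing cells, kinetic read (ex 480/em 520 nm). Compound added and read 3 min for agonist activity, followed by capsaicin at EC20 final and 2 min further read for enhancement.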
Giardia killer = Giardia lamblia killing | Giardia lamblia trophozoite viability | activity change, % at 7.66 µM, hits read low | 0.15% of 340,000 active | AID 540267; in the data active = activity change below about -80%; inconclusive = between about -30% and that limit;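 also: parasites exposed to compound for two days anaerobically before the ATP read; % is scaled to controls: 0 for no effect and ±100 for the full control effect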
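Trophozoite viability was measured as ATP-dependent luminescence, read 15-30 min after reagent addition. Before that, parasites at 100 cells/well were exposed to compounds for 48 h, anaerobically, at 37 deg C.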
FUS suppressor = suppressors of FUS proteinopathy in yeast; S. cerevisiae FUS-expressing, growth rescue, OD600, 24 h; Potency, µM (series often up to 76.6 µM), most hits filed as activators; 0.24% of 390,000 active; AID 1347120;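 also: potency is read from the fitted curve at half-maximal effect; plate controls were DMSO vehicle for no effect and reference control for full effect; nearly all actives have a fitted effect of over 55% in size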
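Yeast expressing FUS under galactose induction, OD 0.005 in 2% galactose medium; compounds in a dilution series, 24 h at 30C. Growth rescue by absorbance at 600 nm; CP55940 positive control, DMSO negative.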
* = called active by the depositor; i = inactive; ? = inconclusive; / = no result given. Most compounds without a hit are left out; they make up all but 2.3% or so of the library. Unless noted, calls follow the shape of the dose curve; as a rule, active = well fitted curve in the direction sought with a large enough effect; inconclusive = small, poorly fitted or top-dose-only effect, or another doubt; inactive = no such curve, though single readings can be large; an effect the other way counts as inactive or inconclusive.

SMILES | ELG1 DNA repair | TRPV1 potentiator | TRPV1 ag | Giardia killer | FUS suppressor
COc1ccc(N(CC(=O)NCc2ccccc2Cl)S(=O)(=O)c2c(C)[nH]c(=O)[nH]c2=O)cc1 | / | / | / | / | i
O=C(Nc1nccs1)c1cc(N2CCOCC2)nc2ccccc12 | 18.4µM* | -20.9 | ? | -25.2 | i
Cc1ccc(CSc2nc3cccnc3n2Cc2ccc(C(=O)NC3CCCCC3)cc2)cc1 | / | / | / | / | i
COc1ccccc1NC(=O)C1=C(C)Nc2nc(SCC(=O)c3ccc(C)cc3)nn2C1c1ccc(F)cc1 (configuration not stated) | / | / | / | / | i
C=CCC[C@H](Cc1ccc(F)cc1)C(=O)OC[C@H](Cc1c[nH]c2ccccc12)NC(=O)[C@H](CC=C)CC(=O)NCCO | -14.1% | / | / | -8.6 | ?
CN(C(=O)c1cc(S(=O)(=O)N2CCCCC2)c[nH]1)C1CCCCC1 | -11.6% | -23.1 | 24.8 | -1.7 | i
CC(C)(C)OC(=O)C[C@@H]1C/C=C\C[C@@H](CC(=O)N(CCO)Cc2ccccc2)C(=O)NC[C@@H](c2ccccc2)OC1=O | ? | / | / | -9.1 | i
O=S(=O)(c1cc(Br)ccc1Br)N1CCCCCC1 | 13.8% | 25.5 | 2.1 | -5.9 | i
CC(CSc1nc2ccccc2s1)Cn1c(N2CCCC2)nc2c1c(=O)[nH]c(=O)n2C (configuration not stated) | 14.6µM* | 8.8 | -9.1 | ? | i
O=C(CCCCn1c(=O)c2ccccc2n(Cc2ccc(F)cc2Cl)c1=O)NCCc1ccc(Cl)cc1 | / | / | / | / | i
Cc1ccc(C(C(=O)NC2CCCCC2)N(Cc2ccccc2)C(=O)Cc2c[nH]c3ccccc23)o1 (configuration not stated) | ? | 9.9 | 1.0 | 16.3 | /
CCOC(=O)N1CCC(NC(=O)CS(=O)(=O)Cc2nc(-c3cccc(Cl)c3)oc2C)CC1 | 14.6µM* | -0.9 | 4.3 | 16.0 | i
CN(C)S(=O)(=O)c1cccc(NC(=O)c2cc(-c3cccs3)nn2-c2cccc(Cl)c2)c1 | 11.6µM* | 3.4 | 1.5 | -12.3 | /
Cc1ccc2occ(CC(=O)Nc3ccc(Cl)c(C(F)(F)F)c3)c2c1 | / | / | / | / | i
COc1ccccc1NC(=O)c1cn(C)c(=O)c2cc(OC)c(OC)cc12 | ? | -8.7 | 0.5 | 4.1 | i
COC(=O)c1ccccc1-c1c2ccc(=N)cc-2oc2cc(N)ccc12 | 9.7% | -4.6 | 122.7* | 9.0 | i
COc1ccccc1CNC(=O)CCc1c(C)nc2c(c(C)nn2-c2ccc(C)c(C)c2)c1C | / | / | / | / | i
CCOC(=O)C1=C(COC(=O)CCOc2ccc(C)cc2)NC(=O)NC1C (configuration not stated) | 25.9µM* | 2.0 | -0.8 | 1.3 | i
COc1cccc(N2CCN(c3nc4ccc(C(=O)c5ccccc5)cc4n4c(C)nnc34)CC2)c1 | / | / | / | / | i
CCOC(=O)N1CCN(C(=O)CSCC(=O)Nc2nc(-c3ccc(Cl)s3)cs2)CC1 | 16.4µM* | -5.9 | -2.3 | -14.4 | i
O=C(Cc1ccc([N+](=O)[O-])cc1)N/N=C/c1ccc([N+](=O)[O-])o1 | ? | -12.7 | -3.7 | -88.9* | i
O=S(=O)(c1ccccc1)N1CCN(c2nnc(-c3ccccc3)c3ccccc23)CC1 | 23.1µM* | 2.6 | 2.7 | -2.4 | i
CC1CCc2nc(N)c(C#N)c(-c3ccncc3)c2C1 (configuration not stated) | 1.9% | -0.9 | -4.5 | -5.8 | i
O=C(O)c1cccc(CN2C(=O)S/C(=C/c3ccccc3[N+](=O)[O-])C2=O)c1 | 4.0% | 1.1 | 1.4 | ? | i
COc1ccc(N(CC(=O)NCCSc2ccccc2)S(=O)(=O)c2ccccc2)c(OC)c1 | 20.6µM* | / | / | -24.4 | i
SMILES | ELG1 DNA repair | TRPV1 potentiator | TRPV1 ag | Giardia killer | FUS suppressor
Cc1ccc(C(=O)c2c3ccc(C(F)(F)F)cc3[n+]([O-])n2CCCN)cc1 | ? | 9.4 | -3.3 | -89.8* | i
C=CC[C@H](CC(=O)N(CCO)Cc1ccccc1)C(=O)N[C@@H](C)COC(=O)[C@H](CC=C)CC(=O)OC(C)(C)C | 23.1µM* | / | / | 2.1 | ?
CCn1c(=O)c2sccc2n2c(CCCC(=O)Nc3ccc(Oc4ccccc4)cc3)nnc12 | / | / | / | / | i
CC1Cc2ccccc2N1C(=O)COC(=O)c1c2c(nc3ccccc13)CCCCC2 (configuration not stated) | 13µM* | 14.0 | 18.6 | -28.0 | i
Cc1cc(C)c(NC(=O)CSc2ccc(-c3ccccn3)nn2)c(C)c1 | -24.4% | 7.3 | 0.7 | -0.3 | i
CCCC(=O)N1CCN(c2ccc(NC(=S)NC(=O)c3cccc(C)c3)cc2)CC1 | 16.4µM* | 7.1 | 5.4 | 27.3 | i
COc1ccc(S(=O)(=O)NCc2ccncc2)cc1OC | 7.31µM* | 17.0 | -1.3 | -6.4 | i
O=C1CSC(=S)N1/N=C/c1ccc(O)c(O)c1O | 23.1µM* | -6.9 | -9.0 | 7.1 | i
CC(C)(C)n1nc2c(c1NC(=O)c1ccc(S(=O)(=O)N3CCCC3)cc1)CSC2 | / | -1.6 | 3.9 | -15.8 | 15.8µM*
COc1ccc(C(C)(O)c2nc(-c3ccc(S(C)(=O)=O)cc3)cs2)cc1 (configuration not stated) | / | / | / | / | i
COc1ccccc1NC(=O)CSc1nnc(-c2ccccc2C)o1 | / | / | / | / | i
CCOC(=O)c1ccc(NC(=O)CSc2nc(-c3ccc(F)cc3)cc(C(F)(F)F)c2C#N)cc1 | / | / | / | / | i
O=C(CCCCCn1c(=S)[nH]c2cc3c(cc2c1=O)OCO3)N1CCN(c2ccccc2)CC1 | 2.5% | 3.8 | 1.4 | -22.2 | i
CSc1ccc(Cl)c(C(=O)N2CCOc3ccccc32)c1 | 9.2µM* | 2.5 | 9.7 | -23.8 | i
Cc1ccc(C(=O)N/C(=C/c2ccco2)C(=O)Nc2cccc(C)c2)cc1 | 3.1% | -1.7 | 9.6 | -3.9 | 31.6µM*
CC(C)c1ccc(CCNC(=O)c2ccc([N+](=O)[O-])cc2)cc1 | 9.2µM* | -15.6 | ? | -1.2 | i
CC(NC(=O)Nc1nnc(C(F)(F)F)s1)(C(F)(F)F)C(F)(F)F | 5.17µM* | 7.6 | 7.6 | 4.4 | i
COc1cccc(N2CCN(C(=O)c3cc(-c4ccc(F)cc4)[nH]c3C)CC2)c1 | 20.6µM* | -3.5 | 3.5 | 3.4 | ?
NC(=O)CSc1nnc(-c2cc(-c3cccs3)nc3ccccc23)o1 | ? | -15.0 | 20.6 | -8.8 | i
CC1CCN(c2nn3c(=O)c(C(=O)NC(C)C)cnc3s2)CC1 | / | / | / | / | i
c1ccc(Nc2nc(NCc3ccco3)c3ccccc3n2)cc1 | 9.2µM* | 11.6 | -2.7 | 17.5 | i
COc1ccccc1N(CC(=O)Nc1cc(S(=O)(=O)N(C)C)ccc1C)S(=O)(=O)c1cccs1 | 23.1µM* | / | / | 8.4 | i
Cc1nc(CC(=O)Nc2ccc(C(N)=O)cc2)cs1 | / | / | / | / | i
CCOC(=O)c1sc2nc(C)nc(NCc3ccccc3)c2c1C | 23.1µM* | -3.4 | 12.2 | 6.1 | i
O=C(CSc1nc2nn(-c3ccccc3)c(=O)c-2c2n1CCCCC2)c1ccc(O)c(O)c1 | 18.3µM* | -4.5 | -2.9 | 2.1 | /
